We go through one sequence from paper PMC7862700, “An all-to-all approach to the identification of sequence-specific readers for epigenetic DNA modifications on cytosine”.

Common to all, as to test: DAPPL (digital affinity profiling via proximity ligation, sequencing); 10 mM Tris-HCl pH 7.5, 50 mM NaCl, 1 mM DTT, 4% glycerol, room temperature, 30 min; GST-TFs on glutathione beads, 16-mer random dsDNA library, 0.1% formaldehyde crosslink after washing; high values mean tight binding
In one test the target is T1, FLI1 (Homo sapiens, UniProt Q01543 1-452).
T1 sequence: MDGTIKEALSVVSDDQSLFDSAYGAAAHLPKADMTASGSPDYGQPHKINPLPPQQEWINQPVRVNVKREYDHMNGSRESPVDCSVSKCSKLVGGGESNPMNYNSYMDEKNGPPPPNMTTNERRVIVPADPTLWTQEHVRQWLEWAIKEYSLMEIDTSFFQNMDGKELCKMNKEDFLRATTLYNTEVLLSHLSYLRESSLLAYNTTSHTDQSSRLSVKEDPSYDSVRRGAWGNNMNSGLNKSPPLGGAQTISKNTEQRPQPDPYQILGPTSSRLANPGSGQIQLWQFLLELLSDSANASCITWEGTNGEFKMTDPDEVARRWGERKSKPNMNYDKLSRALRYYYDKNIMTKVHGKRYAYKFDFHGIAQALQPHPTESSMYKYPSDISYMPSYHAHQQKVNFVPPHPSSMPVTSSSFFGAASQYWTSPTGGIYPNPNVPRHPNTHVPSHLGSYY
The following applies: protein: recombinant; tags: N-terminal GST; dsDNA, one strand shown. In outline:
(§1)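 Beads coated with glutathione captured GST-fused human transcription factors that had been expressed in yeast, and the factors were then given DNA barcodes and pooled with a tag-only sample. The pools were incubated with 200 nmole of a random double-stranded 16-mer DNA library in Tris/NaCl/DTT/glycerol buffer for 30 min at room temperature, washed, crosslinked with 0.1% formaldehyde and proximity-ligated with BsaI/T4 ligase at 37 °C for 1 h. PCR amplification and Illumina NextSeq500 sequencing came last. Binding signal is each hexamer's read frequency for a factor divided by its frequency for the tag-only sample.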

The target of a further test is T2, ELK1 (Homo sapiens, UniProt P19419 1-428).
T2 sequence: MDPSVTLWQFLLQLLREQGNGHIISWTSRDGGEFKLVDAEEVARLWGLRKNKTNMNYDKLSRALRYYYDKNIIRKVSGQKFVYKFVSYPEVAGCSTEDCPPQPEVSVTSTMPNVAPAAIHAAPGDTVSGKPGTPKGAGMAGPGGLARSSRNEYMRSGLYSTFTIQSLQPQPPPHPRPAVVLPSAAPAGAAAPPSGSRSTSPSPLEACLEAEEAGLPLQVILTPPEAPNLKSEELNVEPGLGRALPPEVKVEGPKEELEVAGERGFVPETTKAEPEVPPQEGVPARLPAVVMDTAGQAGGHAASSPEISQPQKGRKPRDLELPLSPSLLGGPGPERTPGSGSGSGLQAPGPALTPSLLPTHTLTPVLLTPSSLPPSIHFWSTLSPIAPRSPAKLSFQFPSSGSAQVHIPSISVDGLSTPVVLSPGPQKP
The following applies: protein: recombinant; tags: N-terminal GST; dsDNA, one strand shown. The procedure, abridged:
as §1

A further test concerns the target T3, GABPA (Homo sapiens, UniProt Q06546 1-454).
T3 sequence: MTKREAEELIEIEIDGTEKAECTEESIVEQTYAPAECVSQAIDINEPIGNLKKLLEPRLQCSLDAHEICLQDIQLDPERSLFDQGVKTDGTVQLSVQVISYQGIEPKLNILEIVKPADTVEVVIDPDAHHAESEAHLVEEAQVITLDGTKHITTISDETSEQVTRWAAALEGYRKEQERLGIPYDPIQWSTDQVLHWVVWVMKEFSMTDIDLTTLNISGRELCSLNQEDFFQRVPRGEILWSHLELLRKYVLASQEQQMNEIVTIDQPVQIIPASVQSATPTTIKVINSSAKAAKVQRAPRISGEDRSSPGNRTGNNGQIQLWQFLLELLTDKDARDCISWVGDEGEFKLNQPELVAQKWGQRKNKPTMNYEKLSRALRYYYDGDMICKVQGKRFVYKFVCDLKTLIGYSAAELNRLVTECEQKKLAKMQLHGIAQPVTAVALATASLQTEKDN
The following applies: protein: recombinant; tags: N-terminal GST; dsDNA, one strand shown. The procedure, abridged:
as §1

A further test concerns the target T4, ERG (Homo sapiens, UniProt P11308 1-479).
T4 sequence: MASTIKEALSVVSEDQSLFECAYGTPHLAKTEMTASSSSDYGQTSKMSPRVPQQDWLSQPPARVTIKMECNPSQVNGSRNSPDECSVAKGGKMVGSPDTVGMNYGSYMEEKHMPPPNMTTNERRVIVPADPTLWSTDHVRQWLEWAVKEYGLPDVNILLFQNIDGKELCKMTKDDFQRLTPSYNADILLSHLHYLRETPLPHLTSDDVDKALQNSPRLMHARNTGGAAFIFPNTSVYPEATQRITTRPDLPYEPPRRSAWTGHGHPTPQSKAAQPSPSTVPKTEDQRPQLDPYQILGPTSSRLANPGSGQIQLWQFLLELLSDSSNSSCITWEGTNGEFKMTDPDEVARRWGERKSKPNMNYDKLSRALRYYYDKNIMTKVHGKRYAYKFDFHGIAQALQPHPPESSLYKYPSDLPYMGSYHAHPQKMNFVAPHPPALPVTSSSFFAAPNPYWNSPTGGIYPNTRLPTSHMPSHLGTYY
To be noted: protein: recombinant; tags: N-terminal GST; dsDNA, one strand shown. In outline:
as §1

The target of the next test is ELF1 (Homo sapiens, UniProt P32519 1-619). The following applies: protein: recombinant; tags: N-terminal GST; dsDNA, one strand shown. The procedure, abridged:
as §1

A further test addresses T5, EHF (Homo sapiens, UniProt Q9NZC4 1-300).
T5 sequence: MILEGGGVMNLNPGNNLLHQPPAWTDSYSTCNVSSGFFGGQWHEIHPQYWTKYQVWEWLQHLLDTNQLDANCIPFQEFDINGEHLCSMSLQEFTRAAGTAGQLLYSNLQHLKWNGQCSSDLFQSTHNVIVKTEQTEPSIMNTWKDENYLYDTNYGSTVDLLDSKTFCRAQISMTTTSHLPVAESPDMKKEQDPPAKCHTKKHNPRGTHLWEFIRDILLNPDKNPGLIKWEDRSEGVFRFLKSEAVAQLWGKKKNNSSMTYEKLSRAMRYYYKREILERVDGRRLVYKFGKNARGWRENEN
The following applies: protein: recombinant; tags: N-terminal GST; dsDNA, one strand shown. The procedure, abridged:
as §1

The target of the next test is SPI1 (Homo sapiens, UniProt P17947 1-270). To be noted: protein: recombinant; tags: N-terminal GST; dsDNA, one strand shown. In outline:
as §1

The next test deals with SPIB (Homo sapiens, UniProt Q01892 1-262). To be noted: protein: recombinant; tags: N-terminal GST; dsDNA, one strand shown. In outline: as §1
SPIB, sequence (Q01892 whole entry): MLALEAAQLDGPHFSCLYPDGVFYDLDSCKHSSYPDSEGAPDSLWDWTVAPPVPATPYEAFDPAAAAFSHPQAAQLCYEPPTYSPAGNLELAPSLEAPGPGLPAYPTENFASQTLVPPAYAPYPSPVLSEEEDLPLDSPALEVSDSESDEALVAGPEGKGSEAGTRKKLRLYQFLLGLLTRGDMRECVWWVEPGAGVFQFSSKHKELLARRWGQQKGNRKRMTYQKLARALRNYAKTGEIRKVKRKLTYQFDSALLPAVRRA
A further test deals with T6, ELK3 (Homo sapiens, UniProt P41970 1-407).
T6 sequence: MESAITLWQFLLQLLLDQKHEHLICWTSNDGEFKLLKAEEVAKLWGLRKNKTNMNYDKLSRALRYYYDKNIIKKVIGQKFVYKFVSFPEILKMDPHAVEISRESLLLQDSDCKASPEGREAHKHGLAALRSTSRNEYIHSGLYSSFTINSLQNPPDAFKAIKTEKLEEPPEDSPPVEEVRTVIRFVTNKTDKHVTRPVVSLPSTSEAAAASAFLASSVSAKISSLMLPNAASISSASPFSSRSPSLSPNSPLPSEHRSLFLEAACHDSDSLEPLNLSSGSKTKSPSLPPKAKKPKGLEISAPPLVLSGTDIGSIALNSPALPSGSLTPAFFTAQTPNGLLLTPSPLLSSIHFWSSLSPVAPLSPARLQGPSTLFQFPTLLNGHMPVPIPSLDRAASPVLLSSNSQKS
To be noted: protein: recombinant; tags: N-terminal GST; dsDNA, one strand shown. The procedure, abridged:
as §1

In a further test the target is T7, FEV (Homo sapiens, UniProt Q99581 1-238).
T7 sequence: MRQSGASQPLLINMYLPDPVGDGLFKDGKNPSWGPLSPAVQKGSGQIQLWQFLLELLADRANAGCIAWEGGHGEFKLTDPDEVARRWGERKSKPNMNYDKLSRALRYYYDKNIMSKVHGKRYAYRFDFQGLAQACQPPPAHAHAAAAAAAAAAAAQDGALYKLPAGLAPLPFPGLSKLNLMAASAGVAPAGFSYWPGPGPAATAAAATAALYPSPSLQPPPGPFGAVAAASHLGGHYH
To be noted: protein: recombinant; tags: N-terminal GST; dsDNA, one strand shown. The procedure, abridged: as §1

In the next test the target is ETV5 (Homo sapiens, UniProt P41161 1-510). The following applies: protein: recombinant; tags: N-terminal GST; dsDNA, one strand shown. In outline:
as §1

For a further test, the target named is HSF1 (Homo sapiens, UniProt Q00613 1-529). To be noted: protein: recombinant; tags: N-terminal GST; chain copies: 3; dsDNA, one strand shown. In outline: as §1
HSF1, sequence (Q00613 whole entry): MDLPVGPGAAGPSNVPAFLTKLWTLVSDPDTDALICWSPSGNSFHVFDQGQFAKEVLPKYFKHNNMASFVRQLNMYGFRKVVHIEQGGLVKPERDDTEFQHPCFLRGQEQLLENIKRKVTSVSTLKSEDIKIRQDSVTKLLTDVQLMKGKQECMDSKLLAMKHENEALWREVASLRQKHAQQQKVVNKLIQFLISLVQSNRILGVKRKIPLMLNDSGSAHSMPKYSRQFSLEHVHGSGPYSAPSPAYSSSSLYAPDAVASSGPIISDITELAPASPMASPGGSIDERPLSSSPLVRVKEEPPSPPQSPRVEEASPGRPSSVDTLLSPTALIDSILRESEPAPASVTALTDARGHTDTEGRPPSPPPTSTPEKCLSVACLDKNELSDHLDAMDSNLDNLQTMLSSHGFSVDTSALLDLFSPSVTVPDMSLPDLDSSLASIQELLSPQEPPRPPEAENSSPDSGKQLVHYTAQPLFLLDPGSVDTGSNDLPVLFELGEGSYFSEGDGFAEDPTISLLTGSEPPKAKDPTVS
The target in another test is T8, SPIC (Homo sapiens, UniProt Q8N5J4 1-248).
T8 sequence: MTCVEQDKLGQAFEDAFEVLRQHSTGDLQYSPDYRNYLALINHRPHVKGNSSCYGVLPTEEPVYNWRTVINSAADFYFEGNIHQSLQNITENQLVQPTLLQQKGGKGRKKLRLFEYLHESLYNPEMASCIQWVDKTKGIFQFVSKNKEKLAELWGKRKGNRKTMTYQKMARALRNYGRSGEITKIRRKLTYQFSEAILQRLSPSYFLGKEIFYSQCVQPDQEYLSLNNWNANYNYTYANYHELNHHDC
The following applies: protein: recombinant; tags: N-terminal GST; dsDNA, one strand shown. In outline:
as §1

The target of another test is ELF4 (Homo sapiens, UniProt Q99607 1-663). To be noted: protein: recombinant; tags: N-terminal GST; dsDNA, one strand shown. The procedure, abridged:
as §1

A further test has as its target T9, ELK4 (Homo sapiens, UniProt P28324-2 1-405).
T9 sequence: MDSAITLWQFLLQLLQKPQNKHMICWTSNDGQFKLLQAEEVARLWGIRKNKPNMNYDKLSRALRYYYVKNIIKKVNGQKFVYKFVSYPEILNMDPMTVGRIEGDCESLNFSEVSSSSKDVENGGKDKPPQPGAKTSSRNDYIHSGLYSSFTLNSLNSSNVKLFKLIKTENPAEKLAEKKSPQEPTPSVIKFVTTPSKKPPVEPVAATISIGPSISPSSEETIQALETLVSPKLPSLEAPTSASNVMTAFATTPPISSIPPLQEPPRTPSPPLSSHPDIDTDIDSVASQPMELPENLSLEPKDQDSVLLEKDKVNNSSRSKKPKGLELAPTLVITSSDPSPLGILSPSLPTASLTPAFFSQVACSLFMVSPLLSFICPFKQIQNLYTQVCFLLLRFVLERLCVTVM
To be noted: protein: recombinant; tags: N-terminal GST; dsDNA, one strand shown. In outline:
as §1

The target in the next test is T10, ETV2 (Homo sapiens, UniProt O00321 1-342).
T10 sequence: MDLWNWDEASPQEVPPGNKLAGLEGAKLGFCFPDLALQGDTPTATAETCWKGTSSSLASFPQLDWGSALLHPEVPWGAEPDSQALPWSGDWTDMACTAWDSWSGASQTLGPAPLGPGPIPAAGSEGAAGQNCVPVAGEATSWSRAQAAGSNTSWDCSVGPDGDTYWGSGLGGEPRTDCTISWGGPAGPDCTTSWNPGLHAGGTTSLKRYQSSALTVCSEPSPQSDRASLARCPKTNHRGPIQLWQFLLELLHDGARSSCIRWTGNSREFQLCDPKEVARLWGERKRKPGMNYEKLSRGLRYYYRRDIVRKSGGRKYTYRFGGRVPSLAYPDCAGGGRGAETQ
To be noted: protein: recombinant; tags: N-terminal GST; dsDNA, one strand shown. In outline: as §1

The next test addresses T11, ELF3 (Homo sapiens, UniProt P78545 1-371).
T11 sequence: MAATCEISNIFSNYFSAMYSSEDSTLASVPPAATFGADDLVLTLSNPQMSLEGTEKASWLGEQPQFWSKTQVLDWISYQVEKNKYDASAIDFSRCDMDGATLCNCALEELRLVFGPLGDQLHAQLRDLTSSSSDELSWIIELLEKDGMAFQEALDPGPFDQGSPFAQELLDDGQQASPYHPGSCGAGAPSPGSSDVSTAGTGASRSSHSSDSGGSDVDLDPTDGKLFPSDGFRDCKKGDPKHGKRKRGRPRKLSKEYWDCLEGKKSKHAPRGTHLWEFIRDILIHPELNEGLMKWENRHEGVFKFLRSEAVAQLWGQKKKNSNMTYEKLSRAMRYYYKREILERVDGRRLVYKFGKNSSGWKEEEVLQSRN
The following applies: protein: recombinant; tags: N-terminal GST; dsDNA, one strand shown. The procedure, abridged: as §1

The next test addresses CRX (Homo sapiens, UniProt O43186 1-299). To be noted: protein: recombinant; tags: N-terminal GST; dsDNA, one strand shown. The procedure, abridged:
as §1

In the next test the target is ETV1 (Homo sapiens, UniProt P50549 1-477). To be noted: protein: recombinant; tags: N-terminal GST; dsDNA, one strand shown. The procedure, abridged:
as §1

ETV5, sequence (P41161 whole entry): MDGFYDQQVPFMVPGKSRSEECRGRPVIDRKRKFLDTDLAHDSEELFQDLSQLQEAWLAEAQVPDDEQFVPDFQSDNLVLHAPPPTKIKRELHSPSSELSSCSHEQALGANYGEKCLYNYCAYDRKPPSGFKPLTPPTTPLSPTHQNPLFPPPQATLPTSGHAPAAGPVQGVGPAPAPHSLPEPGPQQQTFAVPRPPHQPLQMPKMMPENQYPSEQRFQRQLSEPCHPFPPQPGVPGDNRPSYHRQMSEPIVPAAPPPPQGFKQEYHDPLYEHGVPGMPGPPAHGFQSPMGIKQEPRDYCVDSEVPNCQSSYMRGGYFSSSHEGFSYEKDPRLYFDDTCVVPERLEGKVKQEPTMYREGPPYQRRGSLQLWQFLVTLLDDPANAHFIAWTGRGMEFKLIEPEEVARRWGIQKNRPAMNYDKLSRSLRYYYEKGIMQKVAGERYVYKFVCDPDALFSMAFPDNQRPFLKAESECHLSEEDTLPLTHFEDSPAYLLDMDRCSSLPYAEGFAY
ELF1, sequence (P32519 whole entry): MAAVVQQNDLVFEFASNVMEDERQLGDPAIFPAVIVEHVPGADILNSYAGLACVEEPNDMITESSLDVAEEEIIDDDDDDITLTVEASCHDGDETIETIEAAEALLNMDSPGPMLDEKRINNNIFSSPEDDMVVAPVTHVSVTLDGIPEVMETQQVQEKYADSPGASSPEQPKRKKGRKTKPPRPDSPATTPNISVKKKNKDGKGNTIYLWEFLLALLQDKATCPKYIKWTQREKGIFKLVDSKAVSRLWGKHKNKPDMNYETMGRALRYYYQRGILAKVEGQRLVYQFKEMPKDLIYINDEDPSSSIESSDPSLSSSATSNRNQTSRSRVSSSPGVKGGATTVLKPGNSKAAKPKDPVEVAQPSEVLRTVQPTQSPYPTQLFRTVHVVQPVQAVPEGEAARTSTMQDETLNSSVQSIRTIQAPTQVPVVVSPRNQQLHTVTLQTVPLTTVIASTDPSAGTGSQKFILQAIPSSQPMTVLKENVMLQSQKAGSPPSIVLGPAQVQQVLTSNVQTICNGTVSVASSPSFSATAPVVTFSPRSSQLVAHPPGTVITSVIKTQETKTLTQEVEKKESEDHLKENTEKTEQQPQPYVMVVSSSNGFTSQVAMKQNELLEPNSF
ELF4, sequence (Q99607 whole entry): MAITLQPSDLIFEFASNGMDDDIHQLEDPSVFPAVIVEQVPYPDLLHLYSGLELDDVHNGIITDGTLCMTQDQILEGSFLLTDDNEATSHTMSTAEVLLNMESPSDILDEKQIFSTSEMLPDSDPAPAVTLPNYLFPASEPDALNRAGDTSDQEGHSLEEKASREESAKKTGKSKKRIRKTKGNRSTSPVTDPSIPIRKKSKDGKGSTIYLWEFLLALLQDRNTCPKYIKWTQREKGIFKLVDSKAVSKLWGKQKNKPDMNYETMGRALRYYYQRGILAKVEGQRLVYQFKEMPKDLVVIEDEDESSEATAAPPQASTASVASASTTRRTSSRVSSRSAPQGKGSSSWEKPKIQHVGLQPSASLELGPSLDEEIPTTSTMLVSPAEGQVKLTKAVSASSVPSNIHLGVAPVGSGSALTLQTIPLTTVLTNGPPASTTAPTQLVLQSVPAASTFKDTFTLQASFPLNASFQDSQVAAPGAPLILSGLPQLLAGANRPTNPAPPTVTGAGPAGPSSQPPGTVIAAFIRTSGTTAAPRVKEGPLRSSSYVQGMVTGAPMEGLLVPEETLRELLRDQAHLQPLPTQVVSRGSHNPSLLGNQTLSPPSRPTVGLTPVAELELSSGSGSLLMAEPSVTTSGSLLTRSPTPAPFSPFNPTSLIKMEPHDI
CRX, sequence (O43186 whole entry): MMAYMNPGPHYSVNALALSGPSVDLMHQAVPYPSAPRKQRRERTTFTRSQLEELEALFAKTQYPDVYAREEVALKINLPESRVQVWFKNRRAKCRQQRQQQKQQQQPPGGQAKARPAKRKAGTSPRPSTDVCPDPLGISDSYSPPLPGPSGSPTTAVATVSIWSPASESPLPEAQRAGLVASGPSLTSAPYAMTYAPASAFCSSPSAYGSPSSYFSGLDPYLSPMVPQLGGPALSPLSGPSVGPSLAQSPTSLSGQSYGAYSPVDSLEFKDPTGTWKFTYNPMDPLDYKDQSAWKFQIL
ETV1, sequence (P50549 whole entry): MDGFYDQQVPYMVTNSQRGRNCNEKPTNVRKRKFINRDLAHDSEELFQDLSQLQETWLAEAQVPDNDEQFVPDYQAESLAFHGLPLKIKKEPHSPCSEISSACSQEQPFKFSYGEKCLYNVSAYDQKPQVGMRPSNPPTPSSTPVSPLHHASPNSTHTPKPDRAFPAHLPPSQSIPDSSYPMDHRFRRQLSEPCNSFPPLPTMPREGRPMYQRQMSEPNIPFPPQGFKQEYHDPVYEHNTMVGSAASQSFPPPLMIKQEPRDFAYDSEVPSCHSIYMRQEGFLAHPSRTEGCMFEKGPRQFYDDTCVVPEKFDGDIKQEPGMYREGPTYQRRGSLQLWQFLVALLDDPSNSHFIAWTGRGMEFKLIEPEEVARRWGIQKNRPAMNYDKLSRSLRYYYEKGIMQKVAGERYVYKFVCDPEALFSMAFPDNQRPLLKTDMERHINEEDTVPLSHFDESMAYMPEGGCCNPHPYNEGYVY

Consider GCTGTA, for which the binding signal in the test with FLI1 is 1.02 fold enrichment (6-mer frequency, TF over GST control); with ELK1 it was 1.04 fold enrichment (6-mer frequency, TF over GST control); in the test with GABPA it was 1.15 fold enrichment (6-mer frequency, TF over GST control); in the test with ERG, 1.08 fold enrichment (6-mer frequency, TF over GST control); in the test with ELF1, 1.21 fold enrichment (6-mer frequency, TF over GST control); with EHF, 1.1 fold enrichment (6-mer frequency, TF over GST control). Also, the binding signal with SPI1 is 1.04 fold enrichment (6-mer frequency, TF over GST control); with SPIB it was 1.04 fold enrichment (6-mer frequency, TF over GST control); with ELK3, 1.14 fold enrichment (6-mer frequency, TF over GST control); in the test with FEV, 1.15 fold enrichment (6-mer frequency, TF over GST control); in the test with ETV5, 1.06 fold enrichment (6-mer frequency, TF over GST control); in the test with HSF1, 1 fold enrichment (6-mer frequency, TF over GST control). Moreover, the binding signal with SPIC was 1.36 fold enrichment (6-mer frequency, TF over GST control); with ELF4 it was 1.08 fold enrichment (6-mer frequency, TF over GST control); with ELK4 it was 1.09 fold enrichment (6-mer frequency, TF over GST control); with ETV2 it was 1.08 fold enrichment (6-mer frequency, TF over GST control); in the test with ELF3 it was 1.07 fold enrichment (6-mer frequency, TF over GST control); in the test with CRX, 1.02 fold enrichment (6-mer frequency, TF over GST control). In addition, the binding signal with ETV1 was 1.06 fold enrichment (6-mer frequency, TF over GST control).
